Active and inactive are the calls of the source. Unless noted, how the calls were made is not given here.

The subject of assay [1] is XIP peptide (Xip251-270) binding. Kind of assay: XIP fragment 251-270 binding compounds – biochemical, small-molecule microarray, fluorescence 635/667 nm, 0.1 µg/mL protein, primary screen (AID 1182). Conditions: fluorescent protein binding, 635 nm, higher = more signal, called active from +8 up or from −8 down.
The subject of another assay is XIP peptide (Xip251-270). Description: compounds binding XIP fragment 251-270 – biochemical, small-molecule microarray, fluorescence 635/667 nm, 0.5 µg/mL protein, primary screen (AID 1183). Conditions: fluorescence 635 nm, higher = more signal.
Assay [2] can be described thus: blood-stage malaria parasite viability loss – strain 3D7, DAPI fluorescence, 100 nL, primary screen (AID 1184).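 Further: parasites grown inside human red blood cells in medium with human serum.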 Conditions: P. falciparum 3D7 growth, 3 d, higher = more signal.
In assay [3] the target is Homeobox protein Hox-A13 (Mus musculus) (UniProt Q62424). Description: disruptors of Hoxa13 oligonucleotide interaction – biochemical, fluorescence polarization, labeled oligonucleotide, primary screen (AID 1185). Conditions: Hoxa13:DNA binding, 15 min, higher = more signal, called active from +8 up or from −8 down. (In fluorescence polarisation assays a small probe gives low polarisation when free and higher when bound to something large.)
Sequence of Homeobox protein Hox-A13 (Mus musculus) (Q62424 whole entry, looked up): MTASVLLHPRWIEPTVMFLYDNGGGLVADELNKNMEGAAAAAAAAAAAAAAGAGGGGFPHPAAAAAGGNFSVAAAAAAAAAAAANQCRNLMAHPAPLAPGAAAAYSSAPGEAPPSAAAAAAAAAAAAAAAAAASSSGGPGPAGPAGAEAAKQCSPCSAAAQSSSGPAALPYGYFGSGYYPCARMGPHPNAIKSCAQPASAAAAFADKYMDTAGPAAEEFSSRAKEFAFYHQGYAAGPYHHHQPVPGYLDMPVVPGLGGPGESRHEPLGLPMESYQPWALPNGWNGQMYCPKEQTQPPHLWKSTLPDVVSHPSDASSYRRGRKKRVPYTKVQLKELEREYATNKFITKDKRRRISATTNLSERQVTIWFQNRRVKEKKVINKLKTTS

The nature of assay [4]: blockers of DNA damage checkpoint Chk1 activation – imaging, HeLa, hydroxyurea, phospho-Chk1 antibody, percent positive cells, primary screen (AID 1186). Conditions: hydroxyurea-induced phospho-Chk1 immunofluorescence imaging, higher = more signal.
Assay [5] is described as follows: blockers of DNA damage checkpoint Chk1 activation – imaging, HeLa, hydroxyurea, phospho-Chk1 nuclear intensity, primary screen (AID 1187). Conditions: hydroxyurea-induced phospho-Chk1 immunofluorescence imaging, higher = more signal.

Regarding `C#CCN(C(/C=C/c1ccccc1)CO)C(C(=O)O)c1ccccc1` (configuration not stated), the figures for the composite z-score (in assay [1]; in the assay with XIP peptide (Xip251-270)) were 0.194 (inactive) and -0.722, respectively. For the same molecule, the z-score in assay [2] is -2.23; in assay [3] it was 0.9 (inactive); in assay [4] it was 0.301 (inactive); in assay [5], 0.353 (inactive).

Regarding `O=C1O[C@H](c2ccccc2)[C@H](c2ccccc2)N2[C@H]1[C@@H](C(=O)N1CCN(c3ncccn3)CC1)[C@]1(C(=O)Nc3ccccc31)[C@H]2c1ccc(OCCO)cc1`, the results for the composite z-score (in assay [1]; with XIP peptide (Xip251-270)) were -0.161 (inactive) and 0.219, respectively. For the same molecule, the z-score in assay [2] is -2.39; in assay [3], 2.46 (inactive); in assay [4] it was -0.54 (inactive); in assay [5], -1.1 (inactive).

With `O=C(O)[C@@]1(Cc2ccccc2)N=C(c2ccc(OCCCO)cc2)O[C@H]1c1ccccc1`, the composite z-score is 0.213 (inactive) in assay [1] and 0.427 in the assay with XIP peptide (Xip251-270). Besides, the z-score in assay [2] is 0.653; in assay [3] it was -5.03 (inactive); in assay [4] it was -0.294 (inactive); in assay [5], -0.224 (inactive).

Turning to `O=C(CS)NCCCCCCNC(=O)[C@@H]1C[C@@H]2C(=O)N3CCC[C@H]3C(=O)N2[C@@H]1c1ccc(O)cc1`, the composite z-score is 0.689 (inactive) in assay [1] and 0.422 with XIP peptide (Xip251-270). Besides, the z-score in assay [2] is 0.331; in assay [3] it was -3.65 (inactive); in assay [4], -0.0018 (inactive); in assay [5] it was 0.499 (inactive).

For `O=c1cccc(CCc2ccccc2)o1`, the composite z-score in assay [1] is 0.223 (inactive); with XIP peptide (Xip251-270) it was 0.903. Besides, the z-score was 2.16 in assay [2], -3.17 (inactive) in assay [3], 0.576 (inactive) in assay [4] and 0.158 (inactive) in assay [5].

As to `O=c1cccc(C=Cc2ccccc2)o1`, the composite z-score is -0.707 (inactive) in assay [1] and -0.764 with XIP peptide (Xip251-270). Besides, the z-score is -0.907 in assay [2], -0.516 (inactive) in assay [3], -0.0971 (inactive) in assay [4] and -0.0437 (inactive) in assay [5].

For the molecule `COC(=O)[C@@]1(Cc2ccccc2)[C@H]2c3cc(C(=O)N(C)C)n(Cc4c(-c5ccccc5)noc4C)c3C[C@H]2CN1C(=O)c1ccccc1`, the values for the composite z-score (in assay [1]; in the assay with XIP peptide (Xip251-270)) were 0.28 (inactive) and 0.12, respectively. Moreover, the z-score in assay [2] is -1.74; in assay [3], -2.59 (inactive); in assay [4], 0.317 (inactive); in assay [5], 0.0597 (inactive).

As for `CC(C)C(=C=CC[C@H](O)c1cccc(OCCO)c1)C[C@H](O)COCc1ccccc1`, the composite z-score in assay [1] was 0.31 (inactive); in the assay with XIP peptide (Xip251-270), -0.376. The z-score in assay [2] is -1.49; in assay [3] it was -3.93 (inactive); in assay [4], -0.648 (inactive); in assay [5], -0.289 (inactive).

As to `C=CC[C@@]1(C(=O)O)N=C(c2ccc(OCCCO)cc2)O[C@@H]1c1ccccc1N=[N+]=[N-]`, the values for the composite z-score (in assay [1]; in the assay with XIP peptide (Xip251-270)) were 0.926 (inactive) and 0.823, respectively. Further, the z-score in assay [2] is -0.814; in assay [3], -6.19 (inactive); in assay [4] it was 0.103 (inactive); in assay [5], -0.0861 (inactive).

`[N-]=[N+]=NCc1ccccc1C[C@]1(C(=O)O)N=C(c2ccc(OCCCO)cc2)O[C@H]1c1ccccc1`: the composite z-score was 1.06 (inactive) in assay [1] and 0.228 in the assay on XIP peptide (Xip251-270). For the same molecule, the z-score in assay [2] was -0.296; in assay [3], -5.85 (inactive); in assay [4] it was 0.109 (inactive); in assay [5], 0.0605 (inactive).

As for `C=CCN1C(=O)[C@]2(O[C@H](CCO)[C@@H]([Si](C)(C)c3ccc(OC)cc3)[C@@H]2C)c2cc(NC(=O)[C@H](C)O)ccc21`, the values for the composite z-score (in assay [1]; in the assay on XIP peptide (Xip251-270)) were 1.46 (inactive) and 0.822, respectively. For the same molecule, the z-score was -2.74 in assay [2], -5.5 (inactive) in assay [3], 1.42 (inactive) in assay [4] and 0.436 (inactive) in assay [5].

For `COC(=O)[C@@]1(Cc2ccc(F)cc2)[C@H]2c3cc(C(=O)N4CCCC4)n(Cc4cccc5ccccc45)c3C[C@H]2CN1C(=O)c1ccccc1`, the figures for the composite z-score (in assay [1]; in the assay with XIP peptide (Xip251-270)) were 0.702 (inactive) and 0.0322, respectively. The z-score was -1.74 in assay [2], -4.87 (inactive) in assay [3], -0.704 (inactive) in assay [4] and -0.576 (inactive) in assay [5].

With `CCC[C@@H]1C=C(C(=O)O)[C@H](c2ccc(C)cc2)N1S(=O)(=O)c1ccc(C)cc1`, the composite z-score in assay [1] is -0.0617 (inactive); in the assay on XIP peptide (Xip251-270), 0.884. Also, the z-score in assay [2] was 0.977; in assay [3] it was -3.27 (inactive); in assay [4], 0.941 (inactive); in assay [5] it was 1.34 (inactive).

For `N#Cc1ccc(NN2C(C(O)c3ccc([N+](=O)[O-])cc3)C=CC3C(=O)N(c4ccccc4)C(=O)C32)cc1` (configuration not stated), the composite z-score was 0.311 (inactive) in assay [1] and 0.807 in the assay on XIP peptide (Xip251-270). Moreover, the z-score in assay [2] is 0.272; in assay [3] it was -4.27 (inactive); in assay [4], 0.446 (inactive); in assay [5], 0.5 (inactive).

As to `COCCOC(=O)N1C(=O)[C@@]2(c3cc(C#CCNC(N)=O)ccc31)[C@H](C(=O)N1CCc3cc(OC)c(OC)cc3C1)[C@H]1C(=O)O[C@H](c3ccccc3)[C@H](c3ccccc3)N1[C@@H]2c1ccc(OCCO)cc1`, the composite z-score is 0.034 (inactive) in assay [1] and 0.616 in the assay with XIP peptide (Xip251-270). The z-score in assay [2] is -1.3; in assay [3], 1.53 (inactive); in assay [4] it was -0.184 (inactive); in assay [5] it was -0.0927 (inactive).

As to `C[C@]1(C(=O)NCc2ccccc2)c2ccccc2C(=O)N(Cc2cc(F)cc(C(F)(F)F)c2)[C@H]1c1ccc(CO)cc1`, the composite z-score is 0.753 (inactive) in assay [1] and 0.518 in the assay on XIP peptide (Xip251-270). The z-score in assay [2] is -0.327; in assay [3] it was -3.43 (inactive); in assay [4], -0.603 (inactive); in assay [5], -0.552 (inactive).

On to `[N-]=[N+]=NCc1ccccc1[C@@H]1OC(c2ccc(OCCCO)cc2)=N[C@]1(Cc1ccccc1N=[N+]=[N-])C(=O)NCc1ccccc1`, for which the composite z-score is 0.304 (inactive) in assay [1] and 0.442 in the assay on XIP peptide (Xip251-270). The z-score was -2.29 in assay [2], 1.76 (inactive) in assay [3], -0.76 (inactive) in assay [4] and -0.767 (inactive) in assay [5].

Source of the values: PubChem BioAssay.
